The panel holds about 79,000 compounds, 15% with a hit somewhere; the sample as a whole holds those more often. Unmarked numbers belong to inactive results. Active and inactive are the calls of the source. No stated cut-off is given here; in the data, active means growth inhibition above about 70%; inactive means the rest.
Assay: NCI Yeast Anticancer Drug Screen. Data for the rad50 strain (AID 155);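 further: 0% = growth of vehicle-only cultures of the same strain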
Conditions: S. cerevisiae rad50 strain growth inhibition; at 50.0 µM; hits give high values
Procedure, shortened: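 A DNA repair-deficient yeast mutant serves as the test organism; compound-induced growth inhibition is calculated against vehicle-treated cells.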

Row | Structure (SMILES) | growth inhibition
1 | COC(=O)c1nc(=S)[nH]c(C(=O)OC)c1C(=O)c1ccccc1O | 21.9%
2 | O=CNNC(=O)Nc1cccc2ccccc12 | -29.9%
3 | CCOC(=O)c1ccc(CSc2ccc(OC)cc2)cc1 | 86.9% (active)
4 | COc1ccccc1/C=C1/Sc2scc(CC(=O)Nc3ccccc3)[n+]2C1=O | 8.9%
5 | CC(C)Cn1cnc2c(Sc3c([N+](=O)[O-])ncn3C)nc(N)nc21 | 7.95%
6 | N=C1C(O)C2(I)c3ccccc3N3C(=N)C(O)C4c5ccccc5N1C4C32 (stereo not given) | 5.55%
7 | CCCCCCCCCCCCCCCC[N+](C)(C)Cc1ccccc1 | 99.2% (active)
8 | N#CC1(CCCI)CCCC1 | 9.3%
9 | CCOC(=O)C1C(=O)CC(O)(c2ccccc2)C(C(=O)OCC)C1c1ccc(OC)cc1 (stereo not given) | -17.9%
10 | CCCCCCCCCCCCC(F)C(=O)OCC1OC(n2cc(C)c(=O)[nH]c2=O)CC1N=[N+]=[N-] (stereo not given) | 3.25%
11 | C(=C/c1ccccc1)/C=N/N1CCN(/N=C/C=C/c2ccccc2)CC1 | -1.4%
12 | COc1cccc2c1oc(=O)c1ccccc12 | 9.55%
13 | COC(=O)c1nnn(-c2cc(Cl)ccc2Cl)c1C(=O)c1ccc(OC)cc1 | -13.1%
14 | Cc1ccc(C(C)C)nc1 | 17.1%
15 | CCOc1ccccc1N1C(=O)C(=O)C(c2nc3ccccc3o2)C(=O)C1=O | -8.75%
16 | CCCCCCC1(C=O)C(=O)NC(=O)N1C (stereo not given) | 10.3%
17 | Cn1c(=O)c2c(nc(Cl)n2Cc2ccc([N+](=O)[O-])cc2)n(C)c1=O | -2.35%
18 | S=c1sc2ccccc2n1CN1CCCC1 | 6.1%
19 | NN(CC(=O)O)CC(=O)O | 18.8%
20 | O=C1NC2CCC(NC(=O)N1c1ccccc1)C1=C2C1 | -28.6%

Row | Structure (SMILES) | growth inhibition
21 | COc1ccc2c(c1)CCCN2c1ccc(N=C(N)N)cc1 | 2.95%
22 | O=C(O)Cc1cc2cccc([N+](=O)[O-])c2[nH]1 | 1.4%
23 | CCOC(=O)C1SC(=S)N(c2ccccc2)C1N (stereo not given) | -3.75%
24 | COc1cc(Cc2c(OC)c(OC)cc(C)c2C(=O)O)cc(OC)c1 | 18.6%
25 | C/C(=C\c1ccccc1)C(=O)c1ccccc1 | -0.45%
26 | Cc1cc2nc3c(C(O)C(O)C(O)CO)nn(-c4ccccc4)c3nc2cc1C (stereo not given) | -2.55%
27 | CCOc1ccccc1OCC | 25.1%
28 | Cc1ccc(NC(=O)/C=C2\CONC(c3ccccc3)=N2)cc1 | -10.1%
29 | CC(=O)OC1CCC2(C)C(C1)CC(OC(C)=O)C1C2CC(OC(C)=O)C2(C)C(C(C)CC=C(c3ccccc3)c3ccccc3)CCC12 (stereo not given) | 0.1%
30 | O=C1c2ccccc2C(O)(C#Cc2ccccc2)c2c1c(-c1ccccc1)c1ccccc1c2-c1ccccc1 (stereo not given) | 14.7%
31 | C[n+]1ccc(NN)cc1 | -3.5%
32 | O=C1OC(c2ccccc2)=CC1(Cc1ccccc1)Cc1ccccc1 | 0.2%
33 | CCSC(SCC)C(SCC)C(OC(=O)c1ccccc1)C(OC(=O)c1ccccc1)C(COC(=O)c1ccccc1)OC(=O)c1ccccc1 (stereo not given) | 9.3%
34 | CCOC(=O)N1CCC2C(=C(C)C(C)C3=C2C(=O)c2ccccc2C3=O)C1 (stereo not given) | -11.5%
35 | CCC(C)C(C)(O)CC (stereo not given) | -2.6%
36 | Cc1cc(O)c(C)c(C)c1C | -1.05%
37 | O=C1C(=O)N(CN2CCCCC2)c2ccccc21 | 10.4%
38 | CN1CCCC(NC(c2ccccc2)c2ccccc2)C1 (stereo not given) | 25.4%
39 | Cc1cccc(C)c1NC(=S)NC(=O)c1cccc(Cl)c1 | -13.6%
40 | C/C(=C\CC1C(=O)N(c2ccccc2)N(c2ccccc2)C1=O)CO | -10.9%

Assay: NCI Yeast Anticancer Drug Screen. Data for the mec2-1 strain (AID 157)
Conditions: S. cerevisiae mec2-1 strain, at 50.0 µM, hits give high values
Procedure, shortened: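 Vehicle-treated cultures served as reference for growth inhibition of compound-exposed mec2-1 yeast.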

Row | Structure (SMILES) | growth inhibition
41 | COC(=O)c1nc(=S)[nH]c(C(=O)OC)c1C(=O)c1ccccc1O | 11.9%
42 | O=CNNC(=O)Nc1cccc2ccccc12 | -8.85%
43 | CCOC(=O)c1ccc(CSc2ccc(OC)cc2)cc1 | 75.7% (active)
44 | COc1ccccc1/C=C1/Sc2scc(CC(=O)Nc3ccccc3)[n+]2C1=O | 4%
45 | CC(C)Cn1cnc2c(Sc3c([N+](=O)[O-])ncn3C)nc(N)nc21 | -14.1%
46 | N=C1C(O)C2(I)c3ccccc3N3C(=N)C(O)C4c5ccccc5N1C4C32 (stereo not given) | 2.85%
47 | CCCCCCCCCCCCCCCC[N+](C)(C)Cc1ccccc1 | 99% (active)
48 | N#CC1(CCCI)CCCC1 | 7.05%
49 | CCOC(=O)C1C(=O)CC(O)(c2ccccc2)C(C(=O)OCC)C1c1ccc(OC)cc1 (stereo not given) | -13.2%
50 | CCCCCCCCCCCCC(F)C(=O)OCC1OC(n2cc(C)c(=O)[nH]c2=O)CC1N=[N+]=[N-] (stereo not given) | -15.7%
51 | C(=C/c1ccccc1)/C=N/N1CCN(/N=C/C=C/c2ccccc2)CC1 | 20.6%
52 | COc1cccc2c1oc(=O)c1ccccc12 | -6.75%
53 | COC(=O)c1nnn(-c2cc(Cl)ccc2Cl)c1C(=O)c1ccc(OC)cc1 | 3.8%
54 | Cc1ccc(C(C)C)nc1 | 18.5%
55 | CCOc1ccccc1N1C(=O)C(=O)C(c2nc3ccccc3o2)C(=O)C1=O | 4.3%
56 | CCCCCCC1(C=O)C(=O)NC(=O)N1C (stereo not given) | 9.65%
57 | Cn1c(=O)c2c(nc(Cl)n2Cc2ccc([N+](=O)[O-])cc2)n(C)c1=O | 20%
58 | S=c1sc2ccccc2n1CN1CCCC1 | 0.05%
59 | NN(CC(=O)O)CC(=O)O | -2.8%
60 | O=C1NC2CCC(NC(=O)N1c1ccccc1)C1=C2C1 | -8.85%

Row | Structure (SMILES) | growth inhibition
61 | COc1ccc2c(c1)CCCN2c1ccc(N=C(N)N)cc1 | -6.35%
62 | O=C(O)Cc1cc2cccc([N+](=O)[O-])c2[nH]1 | 6.65%
63 | CCOC(=O)C1SC(=S)N(c2ccccc2)C1N (stereo not given) | 14.6%
64 | COc1cc(Cc2c(OC)c(OC)cc(C)c2C(=O)O)cc(OC)c1 | -12.8%
65 | C/C(=C\c1ccccc1)C(=O)c1ccccc1 | 3.85%
66 | Cc1cc2nc3c(C(O)C(O)C(O)CO)nn(-c4ccccc4)c3nc2cc1C (stereo not given) | 5.05%
67 | CCOc1ccccc1OCC | -27.2%
68 | Cc1ccc(NC(=O)/C=C2\CONC(c3ccccc3)=N2)cc1 | -5.7%
69 | CC(=O)OC1CCC2(C)C(C1)CC(OC(C)=O)C1C2CC(OC(C)=O)C2(C)C(C(C)CC=C(c3ccccc3)c3ccccc3)CCC12 (stereo not given) | 11.6%
70 | O=C1c2ccccc2C(O)(C#Cc2ccccc2)c2c1c(-c1ccccc1)c1ccccc1c2-c1ccccc1 (stereo not given) | 6.15%
71 | C[n+]1ccc(NN)cc1 | -15.8%
72 | O=C1OC(c2ccccc2)=CC1(Cc1ccccc1)Cc1ccccc1 | -25.4%
73 | CCSC(SCC)C(SCC)C(OC(=O)c1ccccc1)C(OC(=O)c1ccccc1)C(COC(=O)c1ccccc1)OC(=O)c1ccccc1 (stereo not given) | -2.35%
74 | CCOC(=O)N1CCC2C(=C(C)C(C)C3=C2C(=O)c2ccccc2C3=O)C1 (stereo not given) | -3.5%
75 | CCC(C)C(C)(O)CC (stereo not given) | -28.9%
76 | Cc1cc(O)c(C)c(C)c1C | -6.55%
77 | O=C1C(=O)N(CN2CCCCC2)c2ccccc21 | -40.9%
78 | CN1CCCC(NC(c2ccccc2)c2ccccc2)C1 (stereo not given) | 0.45%
79 | Cc1cccc(C)c1NC(=S)NC(=O)c1cccc(Cl)c1 | -23%
80 | C/C(=C\CC1C(=O)N(c2ccccc2)N(c2ccccc2)C1=O)CO | -32.2%

Source: PubChem BioAssay (NCI)
